{"source": "PubChem BioAssay AID488841", "about": "(Sanford-Burnham Center for Chemical Genomics, 2010)", "note": "Hit rate of the full screen: of about 1,400 compounds, about 380 (27%) were called active.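 The calls were made as follows: active = mean inhibition above 50% across duplicate retests at 10 µM; inactive = the rest.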 This is one part of the list.", "data": [{"assay": "yeast NALP1 reporter signal suppression – S. cerevisiae, luminescence, single concentration, NALP1 inhibitor project, confirmation (AID 488841);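 also: plate controls were DMSO in galactose medium for no effect and cells in plain SD medium for full effect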", "settings": "S. cerevisiae NALP1/ASC/Caspase-1 reporter, beta-gal luminescence; at 10 µM; active compounds read high", "values": [{"compound": "Cc1cccc(C)c1NC(=O)CSc1nc2ccccc2c(=O)[nH]1", "inhibition": "31.1% (inactive)"}, {"compound": "COC(=O)c1cc(OC)c(OC)cc1NC(=S)N1CCN(c2ccccc2)CC1", "inhibition": "30% (inactive)"}, {"compound": "CCCCCCOc1ccc(OC(=O)c2ccncc2)cc1", "inhibition": "24.9% (inactive)"}, {"compound": "CC(C)CCN(C(=O)Nc1ccccc1)C(C)c1cccs1", "note": "(configuration not stated)", "inhibition": "29.9% (inactive)"}, {"compound": "Cc1ccc(/C(COc2ccccc2O)=N\\O)cc1", "inhibition": "44% (inactive)"}, {"compound": "CCOC(=O)c1cc([N+](=O)[O-])c([N+](=O)[O-])cc1NC(C)=O", "inhibition": "24.9% (inactive)"}, {"compound": "CCCSc1nnc(C(C)C)n1N", "inhibition": "21.8% (inactive)"}, {"compound": "COCCNC(=O)CCc1ccc(S(=O)(=O)Nc2ccc(C)cc2)cc1", "inhibition": "25.8% (inactive)"}, {"compound": "Cc1ccc(/C=N/Nc2ccnc3cc(Cl)ccc23)c(C)c1", "inhibition": "38.3% (inactive)"}, {"compound": "O=C(N1CCN(c2ccccn2)CC1)C(Cl)(Cl)Cl", "inhibition": "60.1% (active)"}, {"compound": "O=[N+]([O-])c1ccc(-n2nnnc2-c2ccccc2)cc1", "inhibition": "0.15% (inactive)"}, {"compound": "Nc1[nH]ncc1N=Nc1ccc(Cl)cc1", "inhibition": "56.7% (active)"}, {"compound": "O=C(NC(Nc1nc2ccc([N+](=O)[O-])cc2s1)(C(F)(F)F)C(F)(F)F)c1ccccc1Cl", "inhibition": "99.5% (active)"}, {"compound": "CC1=NN(c2ccc(C)cc2C)C(=O)C1C(c1cccc(O)c1)C1C(=O)N(c2ccc(C)cc2C)N=C1C", "note": "(configuration not stated)", "inhibition": "38% (inactive)"}, {"compound": "COc1cc(S(=O)(=O)NCc2cccnc2)ccc1F", "inhibition": "27.6% (inactive)"}, {"compound": "O=C(CN(Cc1ccccc1)S(=O)(=O)c1ccc(S(=O)(=O)N2CCOCC2)cc1)Nc1ccccc1", "inhibition": "27.6% (inactive)"}, {"compound": "Cc1ccc(/C(N)=N/OC(=O)c2cccs2)cc1", "inhibition": "57.2% (active)"}, {"compound": "CCOC(=O)C1(Cc2ccc(OC)cc2)CCN(C(=O)CCc2cnccn2)CC1", "inhibition": "25.1% (inactive)"}, {"compound": "COc1ccc(OCC(O)Cn2c(=N)n(Cc3ccccc3)c3ccccc32)cc1", "note": "(configuration not stated)", "inhibition": "27.4% (inactive)"}, {"compound": "Cc1cc(OCCN2CCCC2)cc(C(C)C)c1", "inhibition": "34.4% (inactive)"}, {"compound": "Nc1c2c(nc3sc4c(c13)CCCC4)CCCCCC2", "inhibition": "32.1% (inactive)"}, {"compound": "COc1ccc(-c2nc3cnccn3c2Nc2ccc(C)cc2)cc1", "inhibition": "38.7% (inactive)"}, {"compound": "CCCCCOc1ccc(Br)cc1/C(C)=N/NC1=NCCN1", "inhibition": "51.2% (active)"}, {"compound": "O=c1c(F)cn(C2CCCO2)c(=O)n1Cc1c(F)cccc1Cl", "note": "(configuration not stated)", "inhibition": "26.9% (inactive)"}, {"compound": "CCCCCCCCCCCCCCCCn1cc[n+](CC(C)=O)c1", "inhibition": "76.5% (active)"}, {"compound": "O=C(NCCCN1CCc2ccccc2C1)Nc1ccc(Br)cc1", "inhibition": "25.1% (inactive)"}, {"compound": "CC1CCCN(CCOCCOc2ccc(Br)cc2Cl)C1", "note": "(configuration not stated)", "inhibition": "42% (inactive)"}, {"compound": "CCOC(=O)C1CCCN(C2CC(=O)N(c3cccc(C(F)(F)F)c3)C2=O)C1", "note": "(configuration not stated)", "inhibition": "32.6% (inactive)"}, {"compound": "COC(=O)Cn1nc(-c2ccccc2)c2ccccc21", "inhibition": "99.7% (active)"}, {"compound": "CN(C)CCCN(C(=O)CCOc1ccccc1)c1nc2c(F)cccc2s1", "inhibition": "64.8% (active)"}, {"compound": "CCOC(=O)Nc1cccc(Nc2ccccc2)c1", "inhibition": "52.2% (active)"}, {"compound": "CN(C)Cc1ccccc1Sc1ccccc1Br", "inhibition": "28.9% (inactive)"}, {"compound": "COc1ccc(/C=C(/C(=O)c2cccs2)N2C=CC=CC2=C(C#N)C#N)cc1", "inhibition": "38.4% (inactive)"}, {"compound": "O=C(NC(Cc1c[nH]c2ccccc12)C(=O)O)/C(=C\\c1ccc2c(c1)OCO2)NC(=O)c1ccccc1", "note": "(configuration not stated)", "inhibition": "32.5% (inactive)"}, {"compound": "CCCCCCOc1ccc(/C(C)=N/NC2=NCCN2)cc1", "inhibition": "51.5% (active)"}, {"compound": "O=C(COC(=O)C1(c2ccccc2F)CCCC1)N1CCOCC1", "inhibition": "17.6% (inactive)"}, {"compound": "C(=C\\c1nc(N2CCCCCC2)c2ccccc2n1)/c1ccccc1", "inhibition": "70.2% (active)"}, {"compound": "COC(=O)C(Cc1ccccc1)NC(=O)COc1ccc(C(C)(C)C)cc1", "note": "(configuration not stated)", "inhibition": "36.6% (inactive)"}, {"compound": "O=C1C2C3C=CC(C2C(=O)N1CCCO)C1C2C(=O)N(CCCO)C(=O)C2C31", "note": "(configuration not stated)", "inhibition": "17.4% (inactive)"}, {"compound": "O=C(Nc1nc(-c2ccccn2)cs1)c1ccc(Cl)s1", "inhibition": "24.1% (inactive)"}, {"compound": "Cc1cc(C)cc(NS(=O)(=O)c2ccc(NC(=S)Nc3ccccc3)cc2)c1", "inhibition": "26.1% (inactive)"}, {"compound": "CN(C)c1ccc(NC(=O)COC(=O)c2cc(Cl)ccc2[N+](=O)[O-])cc1", "inhibition": "62.9% (active)"}, {"compound": "Cc1ccc(C(=O)NCCCNc2ccc(C(F)(F)F)cc2[N+](=O)[O-])cc1", "inhibition": "31.8% (inactive)"}, {"compound": "FC(F)(F)C(F)(F)c1nnc2ccc(-n3ccnc3)nn12", "inhibition": "23% (inactive)"}, {"compound": "N=c1n(CC(=O)c2ccc([N+](=O)[O-])cc2)c2ccccc2n1Cc1ccccc1Cl", "inhibition": "25.6% (inactive)"}, {"compound": "Cc1cc(C)cc(C(=O)OCC(=O)NCCNC(=O)COC(=O)c2cc(C)cc(C)c2)c1", "inhibition": "31.4% (inactive)"}, {"compound": "CCOC(=O)C(=Cc1cc(=O)c(OC)co1)C(=O)OCC", "inhibition": "79.3% (active)"}, {"compound": "COc1cc(NC(=O)c2cccs2)cc(OC)c1", "inhibition": "78.8% (active)"}, {"compound": "CSC1=N/C(=C\\c2cccnc2)C(=O)N1c1ccccc1", "inhibition": "30.7% (inactive)"}, {"compound": "O=C(CCl)Nc1nc(-c2ccco2)c(-c2ccco2)s1", "inhibition": "32.2% (inactive)"}, {"compound": "O=[N+]([O-])c1ccc(N2CCN(C(=S)Nc3ccccc3)CC2)cc1", "inhibition": "32% (inactive)"}, {"compound": "c1csc(CNc2nc3ccccc3n2CCN2CCOCC2)c1", "inhibition": "33.5% (inactive)"}]}]}
